Assay results: the supplement of paper PMC9948646
Values without a mark were called inactive.

System: gramicidin D channels in DC22:1PC lipid vesicles (bilayer-modifying potency)
Test: initial Tl+ fluorescence quench rate relative to no-drug control (NormRate, gramicidin monomer-dimer shift) (ratio (fold of control)); higher = stronger bilayer-modifying effect (equilibrium shifted toward conducting dimers), active = 1.5 or more
Details: 10 µM; lipid concentration 50 µM; temperature: 25 °C
Protocol: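 Stopped-flow fluorescence quench assay: ANTS-loaded DC22:1PC large unilamellar vesicles doped with gramicidin D (1:2000), 50 µM lipid, equilibrated 10 min with 10 µM drug (0.1% DMSO), mixed with Tl+ quench buffer at 25°C. Initial quench rate (Tl+ influx) was fitted with a modified stretched exponential and normalised to the no-drug control rate (NormRate); duplicates from two independent LUV preparations (triplicates for 7 drugs).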

SMILES	initial Tl+ fluorescence quench rate
Nc1c2c(nc3sc4c(c13)CCCC4)CCCC2	1.07
Cc1cc(C2=NO[C@@](c3cc(Cl)c(F)c(Cl)c3)(C(F)(F)F)C2)ccc1C(=O)NCc1ccc2c(c1)C(C)(C)OB2O	4.21 (active)
CO/N=C(\C(=O)OC)c1ccccc1CO/N=C(\C)c1cccc(C(F)(F)F)c1	1.36
C[C@@H]1CO[C@](Cn2cncn2)(c2ccc(Oc3ccc(Cl)cc3)cc2Cl)O1	2.49 (active)
Cc1nn(Cc2ccccc2)c(Cl)c1C(=O)NC1CCCCCC1	1.1
CC1(C)OB(O)c2ccc(C3=NO[C@@](c4cc(Cl)c(F)c(Cl)c4)(C(F)(F)F)C3)cc21	4.11 (active)
Cc1cccc(C(=O)Nc2ccnc(N(C)C3CCN(CC(C)C)CC3)c2)c1	1.12
CC(C)(C)[C@@H](O)[C@H](Oc1ccc(-c2ccccc2)cc1)n1cncn1	2.39 (active)
CO/C=C(/C(=O)OC)c1ccccc1Oc1cc(Oc2ccccc2C#N)ncn1	1.05
CO[C@@H]1CN(c2ccc(C#C[C@@]3(O)CN4CCC3CC4)c(Cc3ccccc3)n2)C[C@H]1O	1.06
CCc1nn(C)c(C(=O)NCc2ccc(Oc3ccc(C)cc3)cc2)c1Cl	2.89 (active)
O=C1O[C@@H](CO)CN1c1cc(F)c(C2=CCN(Cc3ccccc3)CC2)c(F)c1	1.13
O=C1O[C@@H](COc2ccon2)CN1c1cc(F)c(C2=CCN(Cc3ccccc3)CC2)c(F)c1	1.31
Cc1nn(C)c(C)c1NS(=O)(=O)c1c(Cl)cc(-c2ccnc(N3CCNCC3)c2)cc1Cl	1.38
